# In PubChem BioAssay (EPA / NIEHS):
# Several values for one entry are separate records, joined by “and”; a condition that tells them apart may be missing. Identical values can stand only once. Results filed as inconclusive are left out. A structure can be active in one record and inactive in another. Activity calls are given as the source filed them. Rule for the calls, unless noted: active = hit-call score of the fitted dose curve at least 0.9, where 1 is the maximum; inconclusive = response in the unintended direction; inactive = score below 0.9.
# What was measured:
# [1] = molecular target: human Retinoid X Receptor beta (RXRb), RXRB (gene 6257) (UniProt P28702); test: ATG_RXRb_TRANS: Attagene TRANS-FACTORIAL HepG2 Assay for human Retinoid X Receptor beta (RXRb) (AID 2283013)
# How it was run: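 Readout is reporter transcript induction after 24 h dosing. It is measured by RT-PCR of total RNA followed by fluorescent capillary electrophoresis. HepG2 liver cells carry transfected multiple reporter units driven by an exogenous RXRb-Gal4 fusion; activity is relative to DMSO.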
# [2] = molecular target: human Vitamin D Receptor (VDR), VDR (gene 7421) (UniProt P11473); test: ATG_VDR_TRANS: Attagene TRANS-FACTORIAL HepG2 Assay for human Vitamin D Receptor (VDR) (AID 2283022)
# How it was run: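 HepG2 cells were transiently transfected with GAL4-UAS reporter units and a chimeric VDR-Gal4 construct, then dosed for 24 hours. Reporter mRNA was quantified by RT-PCR, fluorescent labeling, HpaI digestion and capillary electrophoresis; gain of signal analysed vs DMSO.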
# [3] = molecular target: human Thyroid Receptor alpha (THRa1), THRA (gene 7067) (UniProt P10827); test: ATG_THRa1_TRANS: Attagene TRANS-FACTORIAL HepG2 Assay for human Thyroid Receptor alpha (THRa1) (AID 2283014)
# How it was run: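 HepG2 cells transiently transfected with chimeric NR-Gal4 and GAL4-UAS reporter units, dosed 24 h. Reporter mRNA quantified by RT-PCR, fluorescent labeling, HpaI digestion and capillary electrophoresis; gain-of-signal fit versus DMSO.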
# [4] = read-out: E-selectin (Homo sapiens) (UniProt P16581); test: BSK_3C_Eselectin: BioMAP Diversity Plus: 3C Assay for Eselectin Biomarker Activity (AID 2283015; active = hit-call score of the fitted dose curve at least 0.9, where 1 is the maximum; inactive = score below 0.9;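 for outcome: cell surface E-selectin protein quantified by ELISA 24 h after dosing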); settings: primary human endothelial cells (HUVEC); actives raise or lower the signal
# How it was run: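 Primary human umbilical vein endothelial cells (3C system), read 24 h after compound addition; E-selectin measured by ELISA. Bidirectional curve fitting against DMSO baseline; cytotoxicity by parallel SRB total-protein staining.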
# [5] = read-out: Interleukin-1 alpha (IL1a), IL1A (gene 3552); test: BSK_BE3C_IL1a: BioMAP Diversity Plus: BE3C Assay for Interleukin-1 alpha (IL1a) Biomarker Activity (AID 2283016; active = hit-call score of the fitted dose curve at least 0.9, where 1 is the maximum; inactive = score below 0.9); settings: primary human bronchial epithelial cells; actives raise or lower the signal
# How it was run: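 IL-1a measured by ELISA after 24 h treatment of human primary bronchial epithelial cells, with gain or loss of signal fitted versus DMSO. Parallel cultures stained with SRB gauge overt cytotoxicity.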
# [6] = read-out: Monocyte Chemoattractant Protein-1 (MCP1), CCL2 (gene 6347); test: BSK_3C_MCP1: BioMAP Diversity Plus: 3C Assay for Monocyte Chemoattractant Protein-1 (MCP1) Biomarker Activity (AID 2283017; active = hit-call score of the fitted dose curve at least 0.9, where 1 is the maximum; inactive = score below 0.9); settings: primary human endothelial cells (HUVEC); actives raise or lower the signal
# How it was run: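 Human umbilical vein endothelial cells (3C system) exposed to chemicals for 24 h; MCP-1 quantified by ELISA against the DMSO baseline with bidirectional fitting, and parallel SRB staining used to assess cytotoxicity.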
# [7] = read-out: Monocyte Chemoattractant Protein-1 (MCP1), CCL2 (gene 6347); test: BSK_4H_MCP1: BioMAP Diversity Plus: 4H Assay for Monocyte Chemoattractant Protein-1 (MCP1) Biomarker Activity (AID 2283018; active = hit-call score of the fitted dose curve at least 0.9, where 1 is the maximum; inactive = score below 0.9); settings: primary human endothelial cells (HUVEC); actives raise or lower the signal
# How it was run: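 ELISA of MCP-1 (CCL2) 24 h after chemical dosing of HUVEC in the BioMAP 4H system. Gain or loss versus DMSO fitted; parallel SRB staining (560 nm) tracked overt cytotoxicity.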
# [8] = read-out: Human Leukocyte Antigen - DR isotype (HLADR), HLA-DRA (gene 3122); test: BSK_3C_HLADR: BioMAP Diversity Plus: 3C Assay for Human Leukocyte Antigen - DR isotype (HLADR) Biomarker Activity (AID 2283019; active = hit-call score of the fitted dose curve at least 0.9, where 1 is the maximum; inactive = score below 0.9); settings: primary human endothelial cells (HUVEC); actives raise or lower the signal
# How it was run: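 HUVEC monoculture, HLA-DR measured by ELISA 24 h after chemical dosing. Fitted bidirectionally against DMSO baseline; parallel SRB staining assessed cytotoxicity, with 3C proliferation read by SRB at 48 h.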
# [9] = read-out: Interleukin-8 (IL8), CXCL8 (gene 3576); test: BSK_3C_IL8: BioMAP Diversity Plus: 3C Assay for Interleukin-8 (IL8) Biomarker Activity (AID 2283020; active = hit-call score of the fitted dose curve at least 0.9, where 1 is the maximum; inactive = score below 0.9); settings: primary human endothelial cells (HUVEC); actives raise or lower the signal
# How it was run: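 IL-8 was measured by ELISA in HUVEC cultures 24 h after chemical dosing, with gain or loss of signal fitted relative to DMSO. Parallel SRB total-protein staining tracked overt cytotoxicity.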
# [10] = read-out: Monokine induced gamma interferon (MIG), CXCL9 (gene 4283); test: BSK_3C_MIG: BioMAP Diversity Plus: 3C Assay for Monokine induced gamma interferon (MIG) Biomarker Activity (AID 2283021; active = hit-call score of the fitted dose curve at least 0.9, where 1 is the maximum; inactive = score below 0.9); settings: primary human endothelial cells (HUVEC); actives raise or lower the signal
# How it was run: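 ELISA measurement of MIG in human umbilical vein endothelial cells 24 h after treatment. Cytotoxicity tracked by SRB staining in parallel cultures; gain or loss of signal fitted relative to DMSO.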
# [11] = BSK_3C_SRB: Viability Assessment in the BioMAP Diversity Plus: 3C Assay (AID 2283023; active = hit-call score of the fitted dose curve at least 0.9, where 1 is the maximum; inactive = score below 0.9;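 note: fitted both ways against DMSO so a hit may be signal rise or drop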); settings: primary human endothelial cells (HUVEC)
# How it was run: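 Human umbilical vein endothelial cells in the 3C system, treated 24 h. Total protein measured by 0.1% sulforhodamine B staining after 10% TCA fixation, read at 560 nm; bidirectional fit versus DMSO.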
# [12] = read-out: Matrix Metallopeptidase 1 (MMP1), MMP1 (gene 4312); test: BSK_BE3C_MMP1: BioMAP Diversity Plus: BE3C Assay for Matrix Metallopeptidase 1 (MMP1) Biomarker Activity (AID 2283024; active = hit-call score of the fitted dose curve at least 0.9, where 1 is the maximum; inactive = score below 0.9); settings: primary human bronchial epithelial cells; actives raise or lower the signal
# How it was run: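 ELISA measurement of MMP-1 after 24 h compound exposure of primary human bronchial epithelial cells. Changes in either direction fitted relative to DMSO; parallel SRB staining checked overt cytotoxicity.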
# [13] = read-out: Pselectin, SELP (gene 6403); test: BSK_4H_Pselectin: BioMAP Diversity Plus: 4H Assay for Pselectin Biomarker Activity (AID 2283026; active = hit-call score of the fitted dose curve at least 0.9, where 1 is the maximum; inactive = score below 0.9); settings: primary human endothelial cells (HUVEC); actives raise or lower the signal
# How it was run: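 ELISA of surface P-selectin on HUVEC, 24 h after dosing, with parallel SRB staining (0.1% after 10% TCA fixation, 560 nm) for overt cytotoxicity. Activity fitted in both directions relative to DMSO.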
# [14] = BSK_BE3C_SRB: Viability Assessment in the BioMAP Diversity Plus: BE3C Assay (AID 2283028; active = hit-call score of the fitted dose curve at least 0.9, where 1 is the maximum; inactive = score below 0.9); settings: primary human bronchial epithelial cells
# How it was run: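 Human bronchial epithelial primary cells in confluent culture, 24 h after chemical dosing; total protein by 0.1% SRB staining after 10% TCA fixation, read at 560 nm. Bidirectional fitting versus DMSO baseline.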
# [15] = read-out: Thrombomodulin, THBD (gene 7056); test: BSK_3C_Thrombomodulin: BioMAP Diversity Plus: 3C Assay for Thrombomodulin Biomarker Activity (AID 2283029; active = hit-call score of the fitted dose curve at least 0.9, where 1 is the maximum; inactive = score below 0.9); settings: primary human endothelial cells (HUVEC); actives raise or lower the signal
# How it was run: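 ELISA measurement of thrombomodulin on HUVEC surface 24 h after chemical dosing; activity fitted in both directions relative to DMSO vehicle.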
# [16] = read-out: Vascular endothelial growth factor receptor 2 (Homo sapiens) (UniProt P35968); test: BSK_4H_VEGFRII: BioMAP Diversity Plus: 4H Assay for Vascular endothelial growth factor receptor 2 (VEGFR2) Biomarker Activity (AID 2283031; active = hit-call score of the fitted dose curve at least 0.9, where 1 is the maximum; inactive = score below 0.9;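 for AC50: cell-surface VEGFR2 protein level quantified by ELISA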); settings: primary human endothelial cells (HUVEC); actives raise or lower the signal
# How it was run: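 Primary human umbilical vein endothelial cells (4H system), 24 h exposure; cell-surface VEGFR2 measured by ELISA. Bidirectional fitting versus DMSO; cytotoxicity checked in parallel by SRB total-protein staining.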
# [17] = read-out: Human Leukocyte Antigen - DR isotype (HLADR), HLA-DRA (gene 3122); test: BSK_BE3C_HLADR: BioMAP Diversity Plus: BE3C Assay for Human Leukocyte Antigen - DR isotype (HLADR) Biomarker Activity (AID 2283032; active = hit-call score of the fitted dose curve at least 0.9, where 1 is the maximum; inactive = score below 0.9); settings: primary human bronchial epithelial cells; actives raise or lower the signal
# How it was run: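 Cell-surface HLA-DR ELISA readout at 24 h after dosing in the BE3C primary human lung bronchial epithelial system; gain or loss of signal against DMSO, with parallel sulforhodamine B staining of total protein for overt cytotoxicity.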
# [18] = read-out: Vascular cell adhesion molecule 1 (VCAM1), VCAM1 (gene 7412); test: BSK_4H_VCAM1: BioMAP Diversity Plus: 4H Assay for Vascular cell adhesion molecule 1 (VCAM1) Biomarker Activity (AID 2283033; active = hit-call score of the fitted dose curve at least 0.9, where 1 is the maximum; inactive = score below 0.9;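 for outcome: cell-surface VCAM-1 protein measured by ELISA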); settings: primary human endothelial cells (HUVEC); actives raise or lower the signal
# How it was run: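 VCAM-1 ELISA read 24 h after chemical dosing of HUVEC in the BioMAP 4H system, with gain or loss of signal fitted relative to DMSO. Parallel SRB staining (560 nm) checked overt cytotoxicity.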
# [19] = read-out: Interferon-gamma inducible Protein 10 (IP10), CXCL10 (gene 3627); test: BSK_BE3C_IP10: BioMAP Diversity Plus: BE3C Assay for Interferon-gamma inducible Protein 10 (IP10) Biomarker Activity (AID 2283034; active = hit-call score of the fitted dose curve at least 0.9, where 1 is the maximum; inactive = score below 0.9); settings: primary human bronchial epithelial cells; actives raise or lower the signal
# How it was run: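 IP-10 quantified by ELISA in human primary bronchial epithelial cell cultures at 24 hours post-dosing. Gain or loss of signal fitted relative to DMSO; parallel SRB staining assessed overt cytotoxicity.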
# [20] = BSK_3C_Vis: BioMAP Diversity Plus: 3C Assay for Morphology Visualization (AID 2283025; active = hit-call score of the fitted dose curve at least 0.9, where 1 is the maximum; inactive = score below 0.9;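 note: fitted both ways so gain or loss versus DMSO counts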); settings: primary human endothelial cells (HUVEC)
# How it was run: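 Light-microscopy visualization of HUVEC cultures at 24 h post-treatment, with DMSO as baseline for bidirectional fitting.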
# Sequence of human Thyroid Receptor alpha (THRa1), THRA (gene 7067) (P10827 whole entry, looked up, the tested form may be a part): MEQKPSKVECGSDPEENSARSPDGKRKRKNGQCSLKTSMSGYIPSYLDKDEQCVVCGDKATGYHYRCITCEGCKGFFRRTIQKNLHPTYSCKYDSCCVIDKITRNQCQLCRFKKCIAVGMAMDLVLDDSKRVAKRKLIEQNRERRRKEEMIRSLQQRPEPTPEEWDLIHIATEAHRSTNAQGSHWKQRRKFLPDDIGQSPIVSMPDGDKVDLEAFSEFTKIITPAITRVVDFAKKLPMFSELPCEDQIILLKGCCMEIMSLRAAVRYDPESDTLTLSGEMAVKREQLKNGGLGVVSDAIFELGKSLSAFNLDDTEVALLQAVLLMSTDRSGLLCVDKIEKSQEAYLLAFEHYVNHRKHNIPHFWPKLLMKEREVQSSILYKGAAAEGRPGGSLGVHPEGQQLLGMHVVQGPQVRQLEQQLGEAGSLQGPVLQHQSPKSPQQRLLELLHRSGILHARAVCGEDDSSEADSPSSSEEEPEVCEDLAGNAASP
# Sequence of human Vitamin D Receptor (VDR), VDR (gene 7421) (P11473 whole entry, looked up, the tested form may be a part): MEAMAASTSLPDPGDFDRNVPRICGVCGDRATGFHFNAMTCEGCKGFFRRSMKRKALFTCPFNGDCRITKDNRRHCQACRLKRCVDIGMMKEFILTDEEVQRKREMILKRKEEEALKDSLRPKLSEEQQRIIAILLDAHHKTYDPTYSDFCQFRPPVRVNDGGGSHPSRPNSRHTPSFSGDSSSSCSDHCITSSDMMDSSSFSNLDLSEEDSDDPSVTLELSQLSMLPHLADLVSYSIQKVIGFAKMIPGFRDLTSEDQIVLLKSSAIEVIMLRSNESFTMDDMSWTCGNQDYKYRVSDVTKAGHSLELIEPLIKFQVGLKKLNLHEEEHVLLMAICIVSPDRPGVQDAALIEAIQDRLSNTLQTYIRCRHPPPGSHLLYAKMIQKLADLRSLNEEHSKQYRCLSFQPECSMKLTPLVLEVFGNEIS
# Sequence of human Retinoid X Receptor beta (RXRb), RXRB (gene 6257) (P28702 whole entry, looked up, the tested form may be a part): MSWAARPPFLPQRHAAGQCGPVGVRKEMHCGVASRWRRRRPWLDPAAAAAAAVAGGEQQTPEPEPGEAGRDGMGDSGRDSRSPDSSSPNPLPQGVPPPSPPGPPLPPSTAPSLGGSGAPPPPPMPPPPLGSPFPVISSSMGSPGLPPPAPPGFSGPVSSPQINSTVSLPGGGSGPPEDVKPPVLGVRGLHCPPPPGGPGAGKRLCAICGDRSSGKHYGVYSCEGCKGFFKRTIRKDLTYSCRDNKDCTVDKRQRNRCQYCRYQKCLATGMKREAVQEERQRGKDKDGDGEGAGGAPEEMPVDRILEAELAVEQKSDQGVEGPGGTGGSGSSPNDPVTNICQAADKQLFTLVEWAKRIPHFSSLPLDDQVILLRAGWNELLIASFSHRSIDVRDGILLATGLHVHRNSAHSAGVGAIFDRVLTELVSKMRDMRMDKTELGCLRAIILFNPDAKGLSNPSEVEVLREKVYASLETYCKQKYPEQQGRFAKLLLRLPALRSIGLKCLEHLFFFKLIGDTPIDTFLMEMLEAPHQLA
# Sequence of E-selectin (Homo sapiens) (P16581 whole entry, looked up): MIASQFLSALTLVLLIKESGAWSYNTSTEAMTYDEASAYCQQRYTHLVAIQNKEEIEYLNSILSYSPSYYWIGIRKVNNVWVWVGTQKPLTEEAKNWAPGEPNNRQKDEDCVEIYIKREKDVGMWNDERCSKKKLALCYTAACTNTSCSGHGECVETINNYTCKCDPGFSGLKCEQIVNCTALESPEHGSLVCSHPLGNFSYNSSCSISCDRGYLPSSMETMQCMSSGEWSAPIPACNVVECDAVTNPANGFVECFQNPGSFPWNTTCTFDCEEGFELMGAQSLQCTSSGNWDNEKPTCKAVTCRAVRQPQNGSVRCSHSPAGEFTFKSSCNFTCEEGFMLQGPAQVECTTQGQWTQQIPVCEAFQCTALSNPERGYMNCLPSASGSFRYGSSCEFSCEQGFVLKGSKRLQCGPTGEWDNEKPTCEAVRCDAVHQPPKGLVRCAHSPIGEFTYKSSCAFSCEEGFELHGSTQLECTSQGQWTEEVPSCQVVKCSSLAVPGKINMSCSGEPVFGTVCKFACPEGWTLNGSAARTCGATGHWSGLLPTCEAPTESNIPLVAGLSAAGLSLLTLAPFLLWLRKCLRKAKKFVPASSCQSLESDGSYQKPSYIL
structure (smiles),measurement,setting,value
Cc1ccc(N)c([N+](=O)[O-])c1,outcome,[1],inactive
same,outcome,[2],inactive
CC(=O)CC(N)=O,outcome,[1],inactive
same,outcome,[2],inactive
O=CN1CCCCC1,outcome,[1],inactive
same,outcome,[2],inactive
C1=Cc2ccccc2C1,outcome,[1],inactive
same,outcome,[3],inactive
same,outcome,[2],inactive
Nc1ccc(N)c(Cl)c1,outcome,[1],inactive
same,AC50,[4],5.26 µM (active)
same,outcome,[4],inactive
same,AC50,[5],20 µM (active)
same,outcome,[5],inactive
same,AC50,[6],32.4 µM (active) and 31.9 µM (active)
same,AC50,[7],26.1 µM (active) and 14.6 µM (active)
same,AC50,[8],30.2 µM (active) and 31.4 µM (active)
same,outcome,[9],inactive
same,outcome,[10],inactive
same,outcome,[2],inactive
same,AC50,[11],28.6 µM (active) and 30.6 µM (active)
same,AC50,[12],150 nM (active) and 1.5 µM (active)
same,AC50,[13],6.21 µM (active) and 3.97 µM (active)
same,outcome,[14],inactive
same,outcome,[15],inactive
same,AC50,[16],10.2 µM (active)
same,outcome,[16],inactive
same,outcome,[17],inactive
same,AC50,[18],20 µM (active) and 19.6 µM (active)
same,outcome,[19],inactive
CCCCCc1ccc(Cl)cc1,outcome,[1],inactive
same,outcome,[2],inactive
CC(CC=O)c1ccccc1 (stereo unspecified),outcome,[1],inactive
same,outcome,[2],inactive
CCc1c(C(=O)O)c(=O)cnn1-c1ccc(Cl)cc1,outcome,[1],inactive
same,outcome,[2],inactive
CCC(C)(C)C1CCCCC1OC(C)=O (stereo unspecified),AC50,[1],74.1 µM (active)
same,outcome,[2],inactive
CCCCCCC1(C)CCC(=O)O1 (stereo unspecified),outcome,[1],inactive
same,outcome,[2],inactive
Nc1ccc(N=Nc2ccccc2)c(N)n1,outcome,[1],inactive
same,outcome,[2],inactive
Cc1cc(C)c(C)cc1C,outcome,[1],inactive
same,outcome,[2],inactive
COCC(C)N (stereo unspecified),outcome,[3],inactive
same,outcome,[2],inactive
CCCCCCCCO[C@@H]1O[C@H](CO)[C@@H](O)[C@H](O)[C@H]1O,outcome,[3],inactive
same,outcome,[2],inactive
O=C(O)c1ccccc1Nc1cccc(C(F)(F)F)c1,outcome,[3],inactive
same,outcome,[2],inactive
CCOC(=O)CC,outcome,[3],inactive
same,outcome,[2],inactive
O=C1CCC(=O)N1Cl,outcome,[3],inactive
same,outcome,[2],inactive
CCCCCCCOC(=O)CCC,outcome,[3],inactive
same,outcome,[2],inactive
c1cc(N(CC2CO2)CC2CO2)ccc1OCC1CO1 (stereo unspecified),outcome,[3],inactive
same,outcome,[2],inactive
O=C(c1ccccc1)c1ccc(O)c(O)c1O,outcome,[3],inactive
same,outcome,[2],inactive
CCC(Cc1ccccc1)(C(=O)c1ccc(N2CCOCC2)cc1)N(C)C (stereo unspecified),outcome,[3],inactive
same,outcome,[2],inactive
OCCc1ccncc1,outcome,[3],inactive
same,outcome,[2],inactive
O=S(=O)(O)c1ccccc1C=Cc1ccc(-c2ccc(C=Cc3ccccc3S(=O)(=O)O)cc2)cc1,outcome,[3],inactive
same,outcome,[2],inactive
Nc1nc2ccccc2[nH]1,outcome,[3],inactive
same,outcome,[2],inactive
C=CC=CC=CCCCCC,outcome,[3],inactive
same,outcome,[4],inactive
same,outcome,[5],inactive
same,outcome,[6],inactive
same,outcome,[7],inactive
same,outcome,[8],inactive
same,outcome,[9],inactive
same,outcome,[10],inactive
same,outcome,[11],inactive
same,outcome,[12],inactive
same,outcome,[20],inactive
same,outcome,[13],inactive
same,outcome,[14],inactive
same,outcome,[15],inactive
same,outcome,[16],inactive
same,AC50,[17],5 µM (active)
same,outcome,[18],inactive
same,AC50,[19],5 µM (active)
